In the library only some 0.43% were active in any assay of this set; here they are far more common.
GAA glycogen mod – GAA glycogen-cleavage inhibition or activation | P10253 | recombinant GAA, glycogen substrate, Amplex Red glucose oxidase fluorescence | Potency, µM (titrated, usually from 76.4 µM), without a hit: at the highest dose activity change, negative = inhibition, most hits filed as inhibitors | 0.38% of 300,000 active | AID 2100;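 note: potency is the fitted concentration of half-maximal effect; 0% = full enzyme reaction and -100% = no-enzyme basal signal; the screen sought inhibitors and activators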
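Recombinant human enzyme (4 nM); glycogen substrate; 37 C, 40 min, pH 5.0. Readout: coupled glucose oxidase/Amplex Red fluorescence.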
GAA spleen mod – lysosomal alpha-glucosidase (human) modulation. human spleen homogenate, 4-MU-alpha-glucoside fluorescence. Potency, µM (top dose mostly 79.9 µM), inactives show at the top dose activity change, negative = inhibition, usual class: inhibitors. 0.006% of 240,000 active. AID 2112;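 note: potency is the fitted concentration of half-maximal effect; 0% = enzyme with vehicle and -100% = no enzyme basal signal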
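Compounds were titrated against alpha-glucosidase in spleen homogenate at pH 5.0, with 1 mM 4-methylumbelliferyl substrate for 40 min at 37 C. Reactions were quenched with pH 10 NaOH/glycine and fluorescence measured.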
GLA inh pH 4.5 – alpha-galactosidase A (human) inhibition, pH 4.5. AID 1467. 230,000 tested, under 10 active. purified enzyme, 4-MU-alpha-Gal fluorescence, pH 4.5. activity change, negative = inhibition, % at 105 µM;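 note: 0% = full activity with enzyme and -100% = basal without enzyme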
GLA spleen mod – inhibitors or activators of human alpha-galactosidase in spleen homogenate. 0.008% of 240,000 active. human spleen homogenate, 4MU-alpha-Gal fluorescence, 40 min. Potency, µM (highest dose often 80 µM), inactives show at the highest dose activity change, negative = inhibition, actives largely listed as inhibitors;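 note: potency is the fitted concentration of half-maximal effect; 0% = enzyme with vehicle and -100% = no enzyme basal signal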
Target sequence (P06280 32-429 limits assumed): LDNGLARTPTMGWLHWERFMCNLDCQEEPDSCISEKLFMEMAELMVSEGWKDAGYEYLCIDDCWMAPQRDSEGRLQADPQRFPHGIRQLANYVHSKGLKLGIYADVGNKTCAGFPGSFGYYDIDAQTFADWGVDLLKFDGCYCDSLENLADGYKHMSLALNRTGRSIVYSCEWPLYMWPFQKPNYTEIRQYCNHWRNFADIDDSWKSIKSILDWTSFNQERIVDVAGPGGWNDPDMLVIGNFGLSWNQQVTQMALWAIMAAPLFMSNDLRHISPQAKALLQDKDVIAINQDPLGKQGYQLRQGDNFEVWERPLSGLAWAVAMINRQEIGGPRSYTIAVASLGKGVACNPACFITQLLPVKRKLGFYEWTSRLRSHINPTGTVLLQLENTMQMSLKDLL
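qHTS titration in buffer at pH 5.0. Alpha-galactosidase activity in spleen homogenate was measured via 4-methylumbelliferone release from 1 mM fluorogenic substrate after 40 min at 37C and a pH 10 stop. AC50 came from Hill fits of control-normalized data.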
GAA inhib – inhibitors of human lysosomal alpha-glucosidase | P10253 | Potency, µM (doses to about 76.9 µM), for inactives: at the highest dose activity change, negative = inhibition, hits mostly inhibitors | 0.005% of 200,000 active | AID 1466 | purified human GAA, 4-MU-alpha-glucoside fluorescence;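 note: potency is the fitted concentration of half-maximal effect; plate controls were uninhibited enzyme wells for no effect and no-enzyme background for full effect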
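Enzyme (4 nM final) mixed with compound (up to 77 uM), then 4-MU-alpha-D-pyranoside (400 uM final) added; 20 min at room temperature, pH 5.0. Reaction stopped at pH 10, fluorescence read, AC50 derived by Hill fit.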
N370S GC – inhibitors or activators of N370S glucocerebrosidase for Gaucher disease. Potency, µM (titrated, usually from 59.4 µM), for the others: top-dose activity change, negative = inhibition, usual class: inhibitors. P04062. 0.092% of 330,000 active. N370S GC spleen homogenate, 4MU-glucoside fluorescence;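 note: potency is the fitted concentration of half-maximal effect; 0% = full enzyme activity and -100% = no enzyme basal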
Starred values were filed as active, the others as inactive; ? = inconclusive; nt = not tested or not shown; [ ] = dose if it differs, or a comment. Calls come from the whole dose curve; as a rule, active = well fitted curve in the direction sought with a large enough effect; inconclusive = small, poorly fitted or top-dose-only effect, or another doubt; inactive = no such curve, though single readings can be large; an effect the other way counts as inactive or inconclusive.

SMILES	GAA glycogen mod	GAA spleen mod	GLA inh pH 4.5	GLA spleen mod	GAA inhib	N370S GC
CN(C)c1ccc(N2C(=O)CC(Nc3ccc(N4CCOCC4)cc3)C2=O)cc1 (centres undefined)	?	-2%	-10	-4%	0%	-2%
CCc1ccccc1NC(=O)Cn1nc(-c2cc(C)ccc2C)c2c(c1=O)CCCC2	10%[76.3 µM]	nt	nt	nt	nt	nt
COc1cc(C)c(N)cc1C(C)C	14µM*	-1%	-6	12%	0%	-1%
N#CC1=C(SCC(=O)c2cc3ccccc3oc2=O)NC(=O)C(C#N)C12CCCC2 (centres undefined)	22µM*	-5%	-7	-9%	-9%	-6%
O=C(NNC(=O)c1ccccc1-n1cccc1)c1ccc(Cl)cc1Cl	6%	5%	-4	-4%	?	6%
CC1C(=O)NN=C1C(=O)N/N=C\c1ccc(O)cc1O (centres undefined)	-2%	-8%	-4	-6%	0%	-16%
CCOc1ccc(N(CC(=O)Nc2ccc(OC)cc2)S(=O)(=O)c2c(C)[nH]c(=O)[nH]c2=O)cc1	-1%	3%	2	1%	-2%	?
COc1ccc(C(=O)CC2(O)C(=O)N(Cc3cccc(C(F)(F)F)c3)c3ccccc32)cc1 (centres undefined)	2%[76.3 µM]	nt	nt	nt	nt	nt
Cc1ccc(-c2[nH]c(=O)n3ccncc23)s1	40µM*	1%	-8	9%	-7%	0%[2.35 µM]
CC(=O)Nc1cc(OC(C)=O)c2nonc2c1OC(C)=O	16µM*	-7%	2	-10%	-5%	-6%
C/C(=N\NC(=O)c1ccccc1F)c1ccc2c(c1)Nc1ccccc1S2	25µM*	-2%	1	5%	0%	11%
CCOC(=O)c1c(C)[nH]c(C=Nc2ccccc2)c1O	4%	0%	-8	3%	1%	-11%
Cc1ccc(Cn2c(C)c3cnn(CC(=O)N4CCN(c5cc(C)ccc5C)CC4)c(=O)c3c2C)cc1	2%[76.3 µM]	nt	nt	nt	nt	nt
COc1cc(CN2CCN(c3cccc(C)c3C)CC2)cc(OC)c1O	28µM*	-16%	4	-25%	-9%	-3%
CCCn1c(SCc2nc(-c3ccc(OC)c(OC)c3)no2)nnc1-c1ccccc1	11%[76.3 µM]	nt	nt	nt	nt	nt
Cc1ccn2c(Nc3ccc(C(C)C)cc3)c(-c3cccnc3)nc2c1	16µM*	nt	nt	nt	nt	nt
Cc1ccc2sc(N(CCCN(C)C)C(=O)c3ccc(S(=O)(=O)N(C)C4CCCCC4)cc3)nc2c1C	nt	nt	nt	nt	nt	20µM*
Cc1coc2cc3oc(=O)c(CC(=O)NCc4cccc(Cl)c4)c(C)c3cc12	-4%[76.3 µM]	nt	nt	nt	nt	nt
COc1ccc(/C=N/NC(=O)c2nc(-c3ccccc3)cc(-c3ccccc3)n2)cc1OC	-6%	8%	-2	7%	-7%	0%
O=C(O)c1ccc(/C=N/n2cc(-c3ccccc3)[nH]c2=S)cc1	28µM*	-1%	1	10%	nt	-2%
Cc1ccccc1N1CCN(S(=O)(=O)CC23CCC(CC2NC(=O)C(N)CCS(C)(=O)=O)C3(C)C)CC1 (centres undefined)	nt	2%	nt	5%	nt	-15%
COc1ccccc1N1C(=O)N(C(C)=O)C2C1Nc1ccccc1N2C (centres undefined)	35µM*	-2%	0	0%	-8%	0%
CC(=O)N1CCC(N(Cc2ccco2)C(=O)Nc2cccc(C)c2)CC1	6%[76.3 µM]	nt	nt	nt	nt	nt
CC(C)C(C)NC(=O)CSc1nc2scc(-c3ccco3)c2c(=O)n1-c1ccccc1 (centres undefined)	9%	-19%	-1	-4%	-9%	1.1µM*
O=C(CN1C(=O)c2ccccc2S1(=O)=O)c1ccc(F)c(F)c1	nt	nt	nt	nt	nt	-2%
SMILES	GAA glycogen mod	GAA spleen mod	GLA inh pH 4.5	GLA spleen mod	GAA inhib	N370S GC
CCOC(=O)c1ccc(N2C(=O)CC(Nc3ccc(O)cc3)C2=O)cc1 (centres undefined)	10µM*	-6%	7	-4%	nt	-18%
CC(=O)Nc1ccc2c(c1)OCO2	-14%	10%	0	7%	-2%	-8%
CC(C)(C)C1CCC2(CC1)C(C#N)=C(SCC(=O)Nc1ccccc1)NC(=O)C2C#N (centres undefined)	?	3%	-18	-1%	?	?
COc1ccc(OCc2ccc(-c3nc(C#N)c(N4CCN(C)CC4)o3)o2)cc1	-4%[76.3 µM]	nt	nt	nt	nt	nt
COCCCNc1nc2c([nH]1)c(=O)[nH]c(=O)n2C	?	-3%	nt	3%	-4%	12%
CC(=O)OCC(NC(=O)C(Cc1ccccc1)NC(=O)OC(C)(C)C)C1OC(n2cc(C)c(=O)[nH]c2=O)C(OC(C)=O)C1OC(C)=O (centres undefined)	nt	1%	nt	3%	nt	-5%
CCOc1ccc(NC(=S)N(CCc2c(C)[nH]c3ccc(C)cc23)Cc2ccncc2)cc1	-14%	3%	-18	2%	-11%	14µM*
CCc1ccc(NC(=O)C2CCN(C(=O)N3CC(CC)Oc4ccccc43)CC2)cc1 (centres undefined)	-21%[76.3 µM]	nt	nt	nt	nt	nt
Cc1c(NC(=O)CN2CCN(c3ccc(O)cc3)CC2)c(=O)n(-c2ccccc2)n1C	4µM*	6%	-19	0%	2%	-3%
Cc1cc(C)nc(N/N=C/c2ccccc2)n1	-28%	-3%	nt	4%	5%	4%
COc1ccccc1N/N=C/c1c(CO)cnc(C)c1O	3.2µM*	11%	0	19%	5%	-9%
CNC(=S)NNc1nncc2ccccc12	10µM*	4%	-8	2%	14%	7%
O=C(N/N=C/c1ccc(O)cc1)c1cccc(N/N=C/c2ccc(O)cc2)c1	25µM*	-3%	-6	-2%	-14%	-20%
Cc1cc(O)c(C(C)C)cc1NS(=O)(=O)c1ccccc1	9.9µM*	-3%	-2	-3%	-4%	4%
Cc1ccc(S(=O)(=O)Nc2c(C(=O)O)[nH]c3ccccc23)cc1C	?	nt	nt	nt	nt	4%
COc1ccc(NC(=O)[C@@H](c2ccccc2)N2Cc3ccccc3C2=O)cc1OC	11%[76.3 µM]	nt	nt	nt	nt	nt
Cc1cc(/C=C2/C(=O)NN(c3ccccc3)C2=O)c(C)n1-c1ccc(O)cc1	9%	-8%	-11	-5%	-4%	8.9µM*
NCCc1ccc(O)c(O)c1	2µM*	9%	2	-1%	6%[15.4 µM]	4%
Cc1cc(C)c2c(CC(=O)Nc3cc(C(F)(F)F)ccc3Cl)coc2c1	-1%[76.3 µM]	nt	nt	nt	nt	nt
